Experiments:
Settings in all cases: concentration: 1 μM, replicates: in singlicate; n = 1
TRPM6 = tested on: TRPM6
TSSK1B = tested on: TSSK1B
TSSK3 = tested on: TSSK3
TTK = tested on: TTK
TXK = tested on: TXK
[1] = tested on: TYK2(JH1domain-catalytic)
[2] = tested on: TYK2(JH2domain-pseudokinase)
TYRO3 = tested on: TYRO3
ULK1 = tested on: ULK1
ULK2 = tested on: ULK2
ULK3 = tested on: ULK3
VEGFR2 = tested on: T1, VEGFR2
T1 construct: gene KDR

VPS34 = tested on: T2, VPS34
T2 construct: gene PIK3C3

VRK2 = tested on: VRK2
WEE1 = tested on: WEE1
WEE2 = tested on: WEE2
WNK1 = tested on: WNK1
WNK2 = tested on: WNK2
WNK3 = tested on: WNK3
WNK4 = tested on: WNK4
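Also: KINOMEscan kinase panel screen.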

SMILES	%Inh (TRPM6) [%]	%Inh (TSSK1B) [%]	%Inh (TSSK3) [%]	%Inh (TTK) [%]	%Inh (TXK) [%]	%Inh [1] [%]	%Inh [2] [%]	%Inh (TYRO3) [%]	%Inh (ULK1) [%]	%Inh (ULK2) [%]	%Inh (ULK3) [%]	%Inh (VEGFR2) [%]	%Inh (VPS34) [%]	%Inh (VRK2) [%]	%Inh (WEE1) [%]	%Inh (WEE2) [%]	%Inh (WNK1) [%]	%Inh (WNK2) [%]	%Inh (WNK3) [%]	%Inh (WNK4) [%]
O=C(NCc1cccs1)c1cc(C(=O)c2c(Cl)cccc2Cl)c[nH]1 [GW823670]	0	18	0	9	0	1	0	0	0	29	0	0	0	0	2	5	0	0	0	0
COc1ccc(-c2cc3c(C)nc(N)nc3n([C@H]3CC[C@H](OCCO)CC3)c2=O)cn1	0	2	0	0	2	0	0	0	0	0	3	0	0	0	0	0	0	0	0	0
CN1C(=O)C(Nc2cc(Cl)c(O)c(Cl)c2)=C(c2ccc(Cl)cc2)C1=O [SB-404321]	0	0	22	0	0	0	13	0	0	0	0	0	0	90.3	0	15	0	35	0	0
Cc1cc(Nc2nc(-c3cccc(C)n3)nc3ccccc23)ccn1 [GW872411]	0	0	0	0	0	0	1	0	4	0	0	0	0	40	1	2	0	0	0	0
COc1cccc(-n2cnc3c(N)ncnc32)c1 [SKF-97416]	65	0	21	44	11	83	40	0	45	39	27	15	45	8	2	0	7	0	38	43
COc1ccc(-n2cnc3c(N)ncnc32)cc1 [SKF-97236]	66	11	0	28	12	11	24	0	21	10	10	0	27	0	0	0	11	19	0	0
COc1ccc(-c2coc3ccc(-c4nnc(SCc5cccc(C#N)c5)o4)cc23)cc1	0	0	0	6	2	10	0	0	0	5	81	10	0	0	0	8	0	0	0	3
CCn1c(-c2ccoc2)nc2cnccc21 [SB-733887]	52	0	6	0	28	27	50	0	29	4	11	65	0	8	4	0	15	18	19	0
COc1ccc(CNC(=O)NC2CCN(c3ccnc(Nc4ccc(F)cc4)n3)C2)cc1 (stereo not drawn) [GSK1379706]	4	0	21	21	0	27	23	0	0	0	0	9	33	33	10	9	0	30	49	50
Cc1ccc(-c2ccc3c(ccc4sc5c(c43)NC[C@@H](C)N=C5N(C)C)n2)cn1	0	0	0	0	0	0	0	0	0	0	0	0	0	0	0	0	0	0	0	0
O=C(Nc1ccc2c(c1)OCO2)NC1CCN(c2ccnc(NCc3ccc(F)cc3)n2)CC1 [GSK1379859]	47	0	12	0	0	0	0	0	12	0	0	0	7	0	12	0	0	0	0	13
Cc1c(Cn2c(C)nn3c(=O)cc(N4CCO[C@H](C)C4)nc23)cccc1C(F)(F)F [GSK2373690]	0	0	14	0	3	0	0	22	14	0	21	0	59	0	5	5	11	4	20	0
COc1cc2ncn(-c3cc(OCc4ccncc4Br)c(C(N)=O)s3)c2cc1OC [GW854278]	0	0	0	0	21	0	5	11	2	0	36	31	58	24	0	18	19	35	64	0
O=c1cc(N2CCOCC2)nc2n(Cc3ccc(F)c(Cl)c3)ccn12 [GSK2297099]	36	0	9	0	0	0	15	0	16	0	8	4	95.2	0	2	3	8	4	5	6
Nc1nc(N)c2nc(-c3ccccc3)[nH]c2n1 [SKF-12778]	11	0	5	4	25	43	74	0	16	9	30	0	0	5	8	0	9	9	11	17
COc1ccc(Nc2nccc(N3CCC(NS(=O)(=O)c4ccc(NC(C)=O)cc4)C3)n2)cc1 (stereo not drawn) [GSK1379729]	0	0	21	7	35	93.8	0	23	26	0	42	0	92.3	16	37	11	24	38	0	29
Cn1c(=O)c(F)c(Nc2ccc(I)cc2F)c2c(=O)n(OC[C@H](O)CO)cnc21	0	0	0	15	23	0	0	2	0	0	13	0	0	0	29	4	0	0	0	11
Nc1ncnc2c1ncn2-c1ccc(Cl)cc1 [AH2635]	44	0	16	0	5	25	39	0	0	0	2	0	0	15	0	11	0	0	34	32
OCCCNc1nccc(-c2c(-c3cccc(C(F)(F)F)c3)nn3cc(C(F)(F)F)ccc23)n1 [GW630813]	0	0	6	0	0	14	13	0	0	0	0	3	0	18	0	0	0	0	33	85
Cc1nn2c(=O)cc(N3CCOCC3)nc2n1Cc1cccc(Cl)c1Cl [GSK2342769]	0	0	6	0	13	10	4	0	17	0	11	0	95.4	0	1	9	0	3	13	0
COc1cc2nccc(Nc3cccc(Oc4ccccc4)c3)c2cc1OC.Cl [GW284543]	11	11	13	0	3	5	0	0	6	15	8	12	35	0	8	14	0	11	10	0

SMILES	%Inh (TRPM6) [%]	%Inh (TSSK1B) [%]	%Inh (TSSK3) [%]	%Inh (TTK) [%]	%Inh (TXK) [%]	%Inh [1] [%]	%Inh [2] [%]	%Inh (TYRO3) [%]	%Inh (ULK1) [%]	%Inh (ULK2) [%]	%Inh (ULK3) [%]	%Inh (VEGFR2) [%]	%Inh (VPS34) [%]	%Inh (VRK2) [%]	%Inh (WEE1) [%]	%Inh (WEE2) [%]	%Inh (WNK1) [%]	%Inh (WNK2) [%]	%Inh (WNK3) [%]	%Inh (WNK4) [%]
CCc1nc(-c2cccc(C)c2)c(-c2ccncc2)s1	0	0	0	0	0	0	25	0	0	0	12	0	0	0	0	0	0	0	0	0
COc1cc2ncn(-c3cc(OCc4ccncc4)c(C(N)=O)s3)c2cc1OC [GSK336313]	24	0	11	0	6	3	13	0	16	0	9	7	5	0	33	15	7	0	10	0
COc1cccc(C2=C(Nc3cccc(C(=O)O)c3)C(=O)NC2=O)c1 [SB-390770]	15	23	15	0	48	19	0	0	26	6	9	11	34	16	0	7	3	18	5	0
Cc1cccc(-c2cc(-c3c[nH]nc3-c3ccccn3)ccn2)c1 [GW679395]	0	24	0	23	0	9	27	0	0	0	5	0	0	26	13	1	11	22	36	38
Cc1ccccc1COc1cc(-n2cnc3cc(Cl)ccc32)sc1C(N)=O [GW813349]	0	3	0	2	9	5	5	5	0	0	0	11	84	0	4	5	0	0	6	0
C[C@@H]1CC[C@H](C(=O)NC2CCCCC2)CN1c1cc(-c2ccc3c(N)n[nH]c3c2)nc(N)n1 [GSK2291363]	16	31	31	16	6	0	23	0	6	0	11	8	31	0	34	26	16	4	21	0
O=C(Nc1n[nH]c2nc(-c3ccccc3)c(Br)cc12)C1CC1 [SB-708998]	18	25	14	24	14	14	1	0	30	0	11	2	0	0	0	0	2	0	9	0
COc1cccc(C2=C(N(C)c3ccccc3)C(=O)NC2=O)c1 [SB-334865]	26	0	7	0	22	12	42	0	19	0	12	1	0	10	4	0	8	0	20	15
Nc1n[nH]c2ncc(-c3ccccc3)cc12 [SB-517081]	21	16	4	33	0	45	92.7	0	3	0	14	16	0	11	17	2	12	0	27	35
CCC(=O)c1c(-c2ccccc2)c2cc(Cl)ccc2c(=O)n1Cc1cc(S(C)(=O)=O)n(CC(F)F)n1	10	0	0	0	6	0	0	0	0	0	0	0	0	0	0	0	0	0	0	0
Cc1cccc(-c2nc(Nc3ccc4c(cnn4C)c3)c3ccccc3n2)n1 [GW876731]	0	3	0	0	10	20	39	5	8	13	0	0	56	15	0	0	18	7	21	0
CN1C(=O)C(Nc2ccccc2)=C(c2ccccc2)C1=O [SB-300079]	0	0	0	0	0	0	17	0	6	12	7	0	30	19	51	1	0	0	33	26
Nc1ncnc2c1ncn2-c1cccc2ccccc12 [SKF-97184]	39	0	0	23	0	68	37	0	24	16	30	0	56	29	0	0	15	0	29	15
COc1cc2ncn(-c3cc(OCc4ccc(S(C)(=O)=O)cc4)c(C(N)=O)s3)c2cc1OC [GW869979]	0	0	22	0	0	17	11	19	6	6	22	20	33	2	0	0	0	58	0	51
O=C(NCCNc1ccnc(Nc2ccc(F)cc2)n1)Nc1ccc2c(c1)OCO2 [GSK1379882]	26	0	24	15	100	21	28	0	0	0	21	9	0	0	13	6	5	18	30	12
CCC(=O)c1c(-c2ccccc2)c2cc(Cl)ccc2c(=O)n1Cc1cc(S(C)(=O)=O)n(CCC(C)(C)O)n1	18	0	1	4	18	0	6	0	0	7	0	2	0	0	0	0	0	31	0	25
CC(C)(C)c1ccc(C(=O)Nc2cn3cc(-c4ccccc4)ccc3n2)cc1	0	0	8	0	9	0	6	5	0	49	12	0	0	1	6	0	0	0	0	16
COc1cc2ncn(-c3cc(OCCCc4ccccc4)c(C(N)=O)s3)c2cc1OC [GSK205189]	0	0	10	12	0	0	0	0	2	0	3	0	0	0	12	4	0	8	0	0
CN(C)c1cc(-c2ccc3c(N)n[nH]c3c2)nc(N)n1 [GSK2219329]	13	0	6	0	97.2	14	25	0	0	0	9	3	0	0	3	1	3	0	15	32
Nc1ncnc2c1ncn2-c1cccc(F)c1 [SKF-97560]	74	22	20	0	0	38	35	9	7	26	21	6	4	29	0	0	3	73	0	54
COc1cc(Nc2ccnc3ccc(C(F)(F)F)cc23)cc(OC)c1OC [GW577382]	0	0	13	17	54	19	0	0	0	0	14	0	0	27	11	14	8	13	27	0

From paper PMC5540273 (PLoS ONE, 2017)
